# Out of some 30,000 compounds screened, about 580 (1.9%) were called active. Shown is part of a subset that was picked to be rich in actives. A number with no mark means an inactive call. No stated cut-off is given here; in the data, active means inhibition above about 43%; inactive means the rest.
# Target: Serine/threonine-protein kinase ULK1 (Homo sapiens) (UniProt O75385)
# Experiment: inhibition of human autophagy kinase ULK1 – biochemical, AlphaScreen, primary screen (AID 1259251);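 further: 0% = median of compound wells and 100% = no enzyme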
# Conditions: AlphaScreen Atg13 phosphorylation by ULK1, luminescence; at 5.96 µM; hits give high values
# Chain of Serine/threonine-protein kinase ULK1 (Homo sapiens) (O75385 whole entry, looked up): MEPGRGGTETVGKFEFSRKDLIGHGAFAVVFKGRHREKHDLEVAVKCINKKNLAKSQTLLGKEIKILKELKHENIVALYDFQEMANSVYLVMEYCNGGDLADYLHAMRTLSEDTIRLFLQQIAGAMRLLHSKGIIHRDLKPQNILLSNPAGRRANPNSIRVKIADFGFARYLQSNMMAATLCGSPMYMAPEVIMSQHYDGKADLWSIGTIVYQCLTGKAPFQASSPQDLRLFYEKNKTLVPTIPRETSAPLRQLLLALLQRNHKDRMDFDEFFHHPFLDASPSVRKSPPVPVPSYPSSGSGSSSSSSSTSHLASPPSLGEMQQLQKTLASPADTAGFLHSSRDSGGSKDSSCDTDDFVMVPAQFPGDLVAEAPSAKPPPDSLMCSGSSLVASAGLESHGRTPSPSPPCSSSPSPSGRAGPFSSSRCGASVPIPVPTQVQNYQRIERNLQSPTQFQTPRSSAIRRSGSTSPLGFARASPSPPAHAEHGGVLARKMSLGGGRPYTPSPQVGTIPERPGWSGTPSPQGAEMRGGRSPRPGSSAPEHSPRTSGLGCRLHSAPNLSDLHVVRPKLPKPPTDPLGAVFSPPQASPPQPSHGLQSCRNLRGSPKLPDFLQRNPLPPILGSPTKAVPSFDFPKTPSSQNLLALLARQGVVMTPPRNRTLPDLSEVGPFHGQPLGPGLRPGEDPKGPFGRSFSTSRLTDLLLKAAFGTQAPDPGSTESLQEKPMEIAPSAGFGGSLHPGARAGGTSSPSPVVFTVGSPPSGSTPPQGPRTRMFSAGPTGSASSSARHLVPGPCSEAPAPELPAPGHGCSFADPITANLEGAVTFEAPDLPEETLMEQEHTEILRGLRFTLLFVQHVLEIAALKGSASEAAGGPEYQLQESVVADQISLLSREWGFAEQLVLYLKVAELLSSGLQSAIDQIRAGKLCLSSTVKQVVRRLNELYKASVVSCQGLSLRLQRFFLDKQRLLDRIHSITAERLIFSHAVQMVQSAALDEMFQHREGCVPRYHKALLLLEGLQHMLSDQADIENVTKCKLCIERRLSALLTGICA
row,SMILES,inhibition
1,O=C(Nc1nc2c(s1)CN(Cc1ccccc1)CC2)c1cc(Cl)ccc1Cl,-4.96%
2,c1ccc(CN2CCC(Nc3ccnc(NC4CCN(Cc5ccccc5)CC4)n3)CC2)cc1,-6.32%
3,CC(C)(C)c1nc(-c2cccc(NS(=O)(=O)c3c(F)cccc3F)c2F)c(-c2ccnc(N)n2)s1,66.2% (active)
4,CC(C)c1nc2ccc(-c3cn[nH]c3)cc2c(=O)[nH]1,69% (active)
5,CNC(=O)c1cc(F)ccc1Nc1cc(Nc2ccc3nc[nH]c3c2)ncc1C(F)(F)F,3.83%
6,CNC(=O)c1ccccc1Nc1cc(NC(=O)Cc2ccc([N+](=O)[O-])cc2)ncc1C(F)(F)F,40.8%
7,Nc1nc(NCc2cccnc2)nc2c1ncn2-c1ccsc1,2.79%
8,Nc1nc(NCc2ccccc2)cc(NCc2cccnc2)n1,-4.44%
9,CN(C)c1cc(F)cc(-c2ccnc(Nc3ccc(-n4cnc(N5CCOCC5)n4)cc3)n2)c1,-12.3%
10,COc1ccc(Cl)cc1NC(=O)COc1cccc2c1OC(C)(C)C2,-8.02%
11,Cc1ncccc1-c1ncn(-c2ccc(Nc3nccc(-c4cc(F)cc(N5CCOCC5)c4)n3)cc2)n1,5.38%
12,O=C(CNS(=O)(=O)c1ccc(Cl)cc1)OCC(=O)c1ccccc1,14.9%
13,O=C(Nc1ccccc1)c1ccc2nc(NCCN3CCOCC3)sc2c1,2.47%
14,Cc1nc(C)n(-c2ccc(Nc3ncc4ccc(-c5cnn(C)c5)cc4n3)cc2)n1,75.2% (active)
15,COc1cc(OC)nc(Oc2ccccc2/C=N/N(C)C(N)=S)n1,10.3%
16,CC(C)c1nc2ccc(-c3ccnn3C)cc2c(=O)[nH]1,-1.76%
17,COc1ccc(CCNc2cc(-c3csc4ccccc34)ncn2)cc1,-12%
18,c1cnc2ccc(Nc3nc4ncnc(NCc5nc6ccccc6[nH]5)c4[nH]3)cc2c1,15.5%
19,CNC(=O)c1ccccc1Nc1nc(Nc2ccc(-n3cnc(-c4ccc(C)nc4)n3)cc2)ncc1Cl,8.9%
20,CCN(C(=O)c1ccc(Br)cc1)c1ccccc1,2.64%
21,COc1cc(Nc2nc(Nc3cc(OC)c(OC)c(OC)c3)c3[nH]cnc3n2)cc(OC)c1OC,16.2%
22,O=C(NCc1nc2ccccc2[nH]1)c1cccc(-c2cccs2)c1,1.37%

row,SMILES,inhibition
1,c1ccc(Oc2cc(NC3CC3)ncn2)cc1,4.64%
2,COC1CCN(c2ncn(-c3ccc(Nc4nccc(-c5cncc(N6CCOCC6)c5)n4)cc3)n2)CC1,-6.75%
3,CC(C)n1cnc2c(Nc3ccc(N4CCOCC4)cc3)nc(NC3CCC(O)CC3)nc21 (stereo not given),43.6% (active)
4,COc1ccc(-c2nc3ncnc(NCCc4ccc(O)cc4)c3[nH]2)cn1,-9.33%
5,COC(=O)c1ccc(Cn2c(-c3nnc(CC(C)C)o3)cc3ccccc32)o1,-10%
6,O=C1CCCN1CCCNc1nc(Nc2ccc3ncccc3c2)nc2nc[nH]c12,67.6% (active)
7,COc1ccc2c(c1)CC(C(=O)Nc1ccc(-c3cn[nH]c3)cc1OCCN(C)C)CO2 (stereo not given),7.42%
8,CN(C)c1cccc(Nc2nccc(NCc3ccccc3)n2)c1,1.8%
9,COc1cc(C(=O)N2CCOCC2)ccc1Nc1cc(NCc2cccc(S(C)(=O)=O)c2)c(C(F)(F)F)cn1,-14.6%
10,CN1CCN(C(=O)c2ccc(-c3cc(NCc4cccc(C(F)(F)F)c4)ncn3)cc2)CC1,-4.67%
11,COc1ccc(CNC(=O)c2c[nH]c3cc(-c4cn[nH]c4)ccc23)cc1,-3.48%
12,CC(C)n1cnc2c(NC3CCN(Cc4ccccc4)CC3)nc(Nc3ccc(N4CCOCC4)cc3)nc21,11.3%
13,CC1(C(=O)Nc2ccc(-c3cn[nH]c3)cc2)COc2ccccc2C1 (stereo not given),-8.37%
14,CCNc1ncc(C)c(NCCc2ccc(OC)cc2)n1,-7.79%
15,COc1cc2nc(Nc3ccc(-n4ccnc4)cc3)nc(Nc3cc(OC)c(OC)c(OC)c3)c2cc1OC,-15.5%
16,Cn1nccc1Nc1cc(Nc2ccc(N3CCOCC3)cc2)ncn1,17.2%
17,COc1cc2nc(Nc3ccccc3)nc(NCc3cccc(C(F)(F)F)c3)c2cc1OC,-26.9%
18,CC(=O)Nc1ccc(Nc2ncnc3nc(N4CCOCC4)[nH]c23)cc1,-7.72%
19,CC(=O)c1cccc(-c2nc3c(NCCCN4CCCC4=O)ncnc3n2C(C)C)c1,5.85%
20,COc1cc(NC(=O)c2ccnc(-c3c(C)noc3C)c2)cc(OC)c1OC,3.86%
21,FC(F)(F)c1cnc(Nc2ccc(N3CCOCC3)cc2)cc1-n1ncc2ccccc21,2.76%
22,c1ccc(CN2CCC(Nc3nc(NCCN4CCOCC4)c4ncn(C5CCCCC5)c4n3)CC2)cc1,7.74%

row,SMILES,inhibition
1,O=C(NCCOc1ccccc1)c1ccc2nc(N3CCN(Cc4ccc5c(c4)OCO5)CC3)sc2c1,1.44%
2,CNC(=O)c1ccccc1Nc1cc(NC(=O)Cc2ccc(F)c(F)c2)ncc1C(F)(F)F,32.8%
3,c1cc(-c2ocnc2-c2ncco2)cc(Nc2ccc(N3CCOCC3)cc2)n1,-5.51%
4,Cc1cc(NC2CC2)nc(N2CCCC2CO)n1 (stereo not given),-3.85%
5,Cc1cc(NCc2cccc(C(F)(F)F)c2)nc(NC2CCC(O)CC2)n1 (stereo not given),-8.27%
6,O=C(NCCc1cccnc1)c1ccc2c(c1)CC(c1nc3ccc(-c4cn[nH]c4)cc3c(=O)[nH]1)CO2 (stereo not given),1.53%
7,c1ccc(-c2ncn[nH]2)c(Nc2ccnc(Nc3ccc(N4CCOCC4)cc3)c2)c1,24.2%
8,O=C(NCc1cccnc1)c1cccc(Nc2ccc(N3CCOCC3)cc2)n1,5.75%
9,CNC(=O)c1ccccc1Nc1nc(Nc2ccc(N3CCOCC3)cc2OC)ncc1Cl,77.3% (active)
10,CCCNC(=O)Cc1cn(-c2ccc(Nc3ccc(-n4ccnc4)cc3)nn2)c2ccccc12,0.04%
11,c1ccc(-n2cnc(-c3ccnc(Nc4ccc(N5CCOCC5)cc4)c3)n2)cc1,-3.17%
12,COc1cccc(CNC(=O)Nc2ccc(-c3cn[nH]c3)cc2OC2CCNC2)c1 (stereo not given),55.8% (active)
13,CCCN1CCc2c(sc(N)c2C(=O)OC)C1,7.44%
14,Cc1c[nH]c2ncnc(-c3ccc4c(C(=O)Nc5cccc(C(=O)NC(C)C)c5)n(CC5CC5)nc4c3)c12,50.2% (active)
15,Cn1cc(-c2ccc3cnc(Nc4ccc(-n5cnc(N6CCOCC6)n5)cc4)nc3c2-c2cnn(C)c2)cn1,51.5% (active)
16,COC(c1ccccc1)(c1ccccc1)C(Oc1nc(C)cc(C)n1)C(=O)O (stereo not given),5.25%
17,COc1ccc(-c2nc(NCCN3CCOCC3)c3ncn(-c4ccccc4)c3n2)cn1,-16.5%
18,CC(C)(C)NC(=O)N1CCCN(c2ccc(S(C)(=O)=O)cc2)CC1,6.31%
19,c1cncc(Nc2nccc(Nc3ccc(N4CCOCC4)cc3)n2)c1,10%
20,c1ccc(CN2CCC(Nc3nc(NCCOc4ccccc4)c4[nH]cnc4n3)CC2)cc1,-28%
21,O=C(NCc1cccc(NC(=O)C2CC2)c1)Nc1ccc(-c2cn[nH]c2)cc1,6.93%
22,CC(C)(C)c1ccc(S(=O)(=O)NCc2nc(-c3ccncc3)n[nH]2)cc1,2.8%

row,SMILES,inhibition
1,CC(C)n1cnc2c(NCCO)nc(Nc3ccc(C(F)(F)F)cc3)nc21,-7.45%
2,O=C(NCc1nc2ccccc2[nH]1)c1cccc(Nc2ncccn2)n1,10.3%
3,CC(C)n1c(-c2ccc(C(N)=O)cc2)nc2c(NCCN3CCOCC3)ncnc21,-4.64%
4,CCOc1ccccc1C1/C(=C(\O)c2ccc(OC)cc2C)C(=O)C(=O)N1CCN(C)C (stereo not given),-3.39%
5,CN1CCN(c2ncn(-c3ccc(Nc4nccc(-c5ccc(NS(C)(=O)=O)cc5)n4)cc3)n2)CC1,63.3% (active)
6,OCCNc1nc(Nc2ccc3ncccc3c2)nc2nc[nH]c12,62.7% (active)
7,COC(=O)c1ccc(C2Nc3c(C(=O)OC)cccc3C3C=CCC32)cc1 (stereo not given),7.56%
8,O=C(NCCO)c1cc(Nc2ccc3[nH]ncc3c2)ccn1,-10.8%
9,O=C(NCCCN1CCCC1=O)C1CCN(c2ccc(Nc3ccc4ncccc4c3)nn2)CC1,7.45%
10,c1cc2c(cc1CNc1nc(Nc3ccc(N4CCOCC4)cc3)c3ncn(C4CCCCC4)c3n1)OCO2,56.2% (active)
11,Fc1ccc(CNc2ncc3ccc(-c4cn[nH]c4)cc3c2Cl)cc1,70.6% (active)
12,O=C(Nc1ccc2[nH]ncc2c1)[C@H]1C[C@@H](O)CN1C(=O)Cc1ccc(Br)cc1,5.77%
13,O=C(NCCCN1CCCC1=O)c1cccc(Cl)n1,10.3%
14,CNC(=O)c1cc(F)ccc1Nc1cc(Nc2ccc3c(c2)CCC(=O)N3)ncc1C(F)(F)F,85.8% (active)
15,CN(C)c1cccc(Nc2nc3ccc(C(=O)Nc4ccc(N5CCOCC5)cc4)cc3s2)c1,24.1%
16,OCC1CCCN1c1nc(NC2CCN(Cc3ccccc3)CC2)c2ncn(Cc3ccc(C(F)(F)F)cc3)c2n1 (stereo not given),-14.8%
17,Cn1cc(-c2cc(Nc3ccc(N4CCOCC4)cn3)ncc2Cl)cn1,53.2% (active)
18,CCCNc1nc(-c2cccc(C(C)=O)c2)nc2c1ncn2-c1ccccc1,-6.8%
19,COc1cc(NC(=O)c2cnc(Nc3ccc(C(F)(F)F)cc3)s2)cc(OC)c1OC,-10.3%
